# Reference: article PMC5540273 (PLoS ONE, 2017)
# Where two headings read alike, the source gives them in different places.
# Tests used:
# Conditions in all cases: n = 1
# ROCK1 = tested on: ROCK1
# ROCK2 = tested on: ROCK2
# ROS1 = tested on: ROS1
# [1] = tested on: RPS6KA4(Kin.Dom.1-N-terminal)
# [2] = tested on: RPS6KA4(Kin.Dom.2-C-terminal)
# [3] = tested on: RPS6KA5(Kin.Dom.1-N-terminal)
# [4] = tested on: RPS6KA5(Kin.Dom.2-C-terminal)
# [5] = tested on: T1, RSK1(Kin.Dom.1-N-terminal)
# T1 construct: gene RPS6KA1
# [6] = tested on: T2, RSK1(Kin.Dom.2-C-terminal)
# T2 construct: gene RPS6KA1
# [7] = tested on: T3, RSK2(Kin.Dom.1-N-terminal)
# T3 construct: gene RPS6KA3
# [8] = concentration: 1 μM, replicates: in singlicate
# 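Also: KINOMEscan kinase panel screen.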
SMILES,%Inh (ROCK1; [8]) [%],%Inh (ROCK2; [8]) [%],%Inh (ROS1; [8]) [%],"%Inh [1, 8] [%]","%Inh [2, 8] [%]","%Inh [3, 8] [%]","%Inh [4, 8] [%]","%Inh [5, 8] [%]","%Inh [6, 8] [%]","%Inh [7, 8] [%]",%Inh (ROCK1; 1 µM) [%],%Inh (ROCK2; 1 µM) [%],%Inh (ROS1; 1 µM) [%],%Inh ([1]; 1 µM) [%],%Inh ([2]; 1 µM) [%],%Inh ([3]; 1 µM) [%],%Inh ([4]; 1 µM) [%],%Inh ([5]; 1 µM) [%],%Inh ([6]; 1 µM) [%],%Inh ([7]; 1 µM) [%]
COc1cccc(NC(=O)NC2CCN(c3ccnc(Nc4ccc(F)cc4)n3)C2)c1 (stereo not drawn) [GSK1379721],0,5,0,0,0,0,12,15,25,4,–,–,–,–,–,–,–,–,–,–
Cc1cccc(-c2nc(C)cc(Nc3ccncc3)n2)n1 [GSK257997],25,10,43,8,0,7,0,29,2,0,–,–,–,–,–,–,–,–,–,–
COc1ccccc1CNC(=O)c1cc(C(=O)c2ccccc2C)c[nH]1 [GSK364507],12,10,0,5,0,5,21,25,0,4,–,–,–,–,–,–,–,–,–,–
CC(C)(C)c1ccc(C(=O)Nc2cn3cc(Cl)ccc3n2)cc1,0,0,0,7,5,0,0,0,20,26,–,–,–,–,–,–,–,–,–,–
Cl.O=C(Nc1cccc(-c2nn3ncccc3c2-c2ccnc(Nc3cccnc3)n2)c1)c1c(F)cccc1F [GSK312879],0,0,0,20,0,9,0,8,10,27,–,–,–,–,–,–,–,–,–,–
Cc1ccc(-c2cc(-c3c[nH]nc3-c3ccccn3)ccn2)cc1 [GW684088],25,17,37,2,0,2,19,8,24,6,–,–,–,–,–,–,–,–,–,–
Cl.NC(=O)c1cccc(Nc2nccc(Nc3ccc(Oc4cccc(Cl)c4)c(Cl)c3)n2)c1 [GW659008],0,0,0,0,0,5,11,0,0,8,–,–,–,–,–,–,–,–,–,–
Cc1ccc(NC(=O)Nc2cccc(C(F)(F)F)c2)cc1 [GSK955403],–,–,–,–,–,–,–,–,–,–,0,0,0,0,1,3,6,1,6,0
COc1cccc(-c2cc(-c3c[nH]nc3-c3ccccn3)ccn2)c1 [GW680338],0,0,0,18,0,0,7,0,9,0,–,–,–,–,–,–,–,–,–,–
Cc1ccc(NC(=O)Nc2cc(C(C)(C)C)nn2-c2ccccc2)cc1 [GSK1014915],15,0,9,9,0,25,38,16,1,19,–,–,–,–,–,–,–,–,–,–
COc1cc2ncn(-c3cc(OCC4CCCO4)c(C(N)=O)s3)c2cc1OC (stereo not drawn) [GSK204607],0,0,8,0,3,9,8,13,0,0,–,–,–,–,–,–,–,–,–,–
CC1=C(C(=O)Nc2cc3cn[nH]c3cc2F)C(c2ccc(C(F)(F)F)cc2)CC(=O)N1 (stereo not drawn) [GSK429286],99.1,98.2,0,16,0,0,0,5,18,19,–,–,–,–,–,–,–,–,–,–
COc1cc2ncnc(Nc3ccc4nc(-c5ccccc5)[nH]c4c3)c2cc1OC.Cl [GW282450],18,30,47,6,0,11,3,0,0,0,–,–,–,–,–,–,–,–,–,–
Cc1nnc(-c2ccc3occ(-c4ccc(S(C)=O)cc4)c3c2)[nH]1 (stereo not drawn),20,0,0,0,11,0,15,9,33,13,–,–,–,–,–,–,–,–,–,–
COc1ccc2nc(-c3cccc(C)n3)nc(Nc3ccncc3)c2c1 [GSK204919],13,5,4,12,0,25,0,2,7,0,–,–,–,–,–,–,–,–,–,–
O=C(Nc1n[nH]c2nc(-c3nccs3)c(Br)cc12)C1CC1 [SB-742251],36,24,0,0,0,0,11,9,0,11,–,–,–,–,–,–,–,–,–,–
Fc1cc(Cl)ccc1Nc1ccnc2cc(I)ccc12 [GW551191],2,17,0,10,0,13,0,8,50,11,–,–,–,–,–,–,–,–,–,–
O=C(O)COc1ncnc2cc(-c3ccc4[nH]ncc4c3)sc12,27,61,3,15,17,0,0,21,34,13,–,–,–,–,–,–,–,–,–,–
